# From PubChem BioAssay (NCATS)
# Where “and” joins values, the source holds several entries; their conditions need not be identical. Equal values may be shown once. Results filed as inconclusive are left out. Entries that show only a call come without a potency. Calls of active or inactive are those of the source. The call rests on the fitted dose curve; in most records, active means well fitted curve in the direction sought with a large enough effect; inconclusive means small, poorly fitted or top-dose-only effect, or another doubt; inactive means no such curve, though single readings can be large; an effect the other way counts as inactive or inconclusive. *1 amine or outer side, *2 acyl side, *3 side chain or, on linkers, in order; H or OH if unused. Where a SMILES comes first, the peptide text is derived from it. Bridges are numbered along the chain shown (N, C = ends). X6 = O=C(CCC[*:2])[*:1]
# What was measured:
# [1] = Primary qHTS for inhibitors of nuclear receptor binding SET domain protein 2 (NSD2) in an isogenic RCH-ACV NSD2 p.E1099K mutant (9B) (AID 1645876)
# [2] = Primary qHTS for inhibitors of nuclear receptor binding SET domain protein 2 (NSD2) in an RCH-ACV wild type WT cells (2C) (AID 1645877)
# Further: nearly all actives have a fitted effect of over 70% in size.
# Potency means the concentration at half of the fitted maximal effect.
structure (smiles),measurement,setting,value
CC12CCC3c4ccc(O)cc4CCC3C1CCC2OC1OC(C(=O)O)C(O)C(O)C1O (configuration not stated),Potency,[1],inactive
same,Potency,[2],inactive
C[C@@H]1CC[C@]2(C(=O)O[C@@H]3O[C@H](CO)[C@@H](O)[C@H](O)[C@H]3O)CC[C@]3(C)C(=CCC4[C@@]5(C)C[C@@H](O)[C@H](O)C(C)(C)C5CC[C@]43C)C2[C@]1(C)O (some centres not stated),Potency,[1],inactive
same,Potency,[2],inactive
CC1(C)O[C@@H]2C[C@H]3[C@@H]4CCC5=CC(=O)C=C[C@]5(C)[C@H]4[C@@H](O)C[C@]3(C)[C@]2(C(=O)CO)O1,Potency,[1],inactive
same,Potency,[2],46.8 nM (active)
CC(=O)O[C@@H]1[C@H](O[C@@H]2O[C@H](CO)[C@@H](O)[C@H](O)[C@H]2O)[C@@H](O[C@@H]2O[C@@H](C)[C@H](O)[C@@H](O[C@@H]3O[C@H](CO)[C@@H](O)[C@H](O)[C@H]3O)[C@H]2O)[C@H](OC(=O)C23CCC4(C)C(=CCC5C6(C)CC(O)C(O[C@@H]7O[C@H](C(=O)O)[C@@H](O)[C@H](O)[C@H]7O)C(C)(C(=O)O)C6CCC54C)C2CC(C)(C)CC3O)O[C@@H]1C (some centres not stated),outcome,[1],inactive [at 9.23 µM]
same,"activity change, negative = cell killing",[2],0.269% [at 9.23 µM] (inactive)
CC(=O)N[C@H]1CCN(c2ccc(C3=NOC(CN[S+](=O)([O-])C(C)C)C3)cc2F)C1 (some centres not stated),Potency,[1],inactive
same,Potency,[2],inactive
OCC1OC(Oc2cc(O)c3c(c2)OC(c2ccc(O)cc2)C(O)C3)C(O)C1O (configuration not stated),Potency,[1],inactive
same,Potency,[2],inactive
C[C@@H](O)[C@H](N)C(=O)N1CCC[C@H]1C(=O)N1CCC[C@H]1C(=O)N[C@H](C(N)=O)[C@@H](C)O (H-TPPT-NH2),"activity change, negative = viability loss",[1],0.764% [at 9.23 µM] (inactive)
same,"activity change, negative = cell killing",[2],-0.759% [at 9.23 µM] (inactive)
COc1c(C)c2c(c(O)c1C/C=C(\C)CC/C=C(\C)CCC(=O)O)C(=O)OC2,Potency,[1],inactive
same,Potency,[2],inactive
COc1cc(C2Oc3c(OC)cc(/C=C/C(=O)OC[C@H]4O[C@@H](OC(C)(C)C(=O)O)[C@H](O)[C@@H](O)[C@@H]4O)cc3C2CO)ccc1O (some centres not stated),Potency,[1],inactive
same,Potency,[2],inactive
CC(=O)OCC(=O)O[C@@H]1[C@H]2[C@@H](OC(=O)c3ccccc3)[C@@H](C)C[C@]2(O)[C@H](OC(C)=O)C2(C)[C@H]3CC(C)(C)C(=O)[C@@H]3CC1(OC(C)=O)[C@@H]2OC(C)=O (some centres not stated),Potency,[1],inactive
same,Potency,[2],inactive
CC1(C)CCC(C)(C)c2cc3c(cc21)Sc1ccccc1N=C3c1ccc(C(=O)O)cc1,Potency,[1],inactive
same,Potency,[2],inactive
COc1ccc(C(O[C@@H]2O[C@H](CO)[C@@H](O)[C@H](O)[C@H]2O)C(CO)Oc2ccc(/C=C/CO)cc2OC)cc1O (some centres not stated),Potency,[1],inactive
same,Potency,[2],inactive
COc1ccc2c(c1)OC[C@]1(O)c3cc4c(cc3O[C@H]21)OCO4,Potency,[1],inactive
same,Potency,[2],inactive
COc1ccc(C(=O)O[C@H]2CC(C)=CC[C@@]3(C)[C@@H](OC(C)=O)C[C@@](O)(C(C)C)[C@H]23)cc1,Potency,[1],inactive
same,Potency,[2],inactive
CC(=O)[C@@H]1CC[C@]2(C(=O)O)CC[C@]3(C)C(CCC4[C@@]5(C)CC[C@H](O)C(C)(C)C5CC[C@]43C)C12 (some centres not stated),Potency,[1],7.96 µM (active)
same,Potency,[2],inactive
C[C@H]1C[C@H]2[C@@H]3CCC4=CC(=O)C=C[C@]4(C)[C@@]3(F)[C@@H](O)C[C@]2(C)[C@@]1(O)C(=O)COP(=O)(O)O,Potency,[1],inactive
same,Potency,[2],57.8 nM (active)
CC(C)CC1(C(=O)OCc2ccc(O[C@@H]3O[C@H](CO)[C@@H](O)[C@H](O)[C@H]3O)cc2)CC(=O)OC(C(=O)O)CC(=O)OCC2OC(O1)C(OC(=O)/C=C/c1ccc(O)cc1)C(O)C2O (some centres not stated),"activity change, negative = viability loss",[1],1.01% [at 9.23 µM] (inactive)
same,"activity change, negative = cell killing",[2],0.208% [at 9.23 µM] (inactive)
CC[C@H](C)[C@@H]1NC(=O)[C@H](Cc2ccc(OC)cc2)NC(=O)CCCSC[C@@H](C(=O)N2CCC[C@H]2C(=O)N[C@@H](CC(C)C)C(=O)NCC(N)=O)NC(=O)[C@H](CC(N)=O)NC(=O)[C@H](CCC(N)=O)NC1=O (Y(Me)IQNCPLG-NH2; linker N-5 via X6),Potency,[1],inactive
same,Potency,[2],inactive
COc1cc([C@H]2OC[C@]3(OC(C)=O)[C@@H](c4ccc(O[C@@H]5O[C@H](CO)[C@@H](O)[C@H](O)[C@H]5O)c(OC)c4)OC[C@H]23)ccc1O,Potency,[1],inactive
same,Potency,[2],inactive
CC1C/C=C/C=C\CCCCC(O)C/C=C/C(=O)O1 (configuration not stated),Potency,[1],inactive
same,Potency,[2],inactive
C=C1CCC(OC(C)=O)C2(C)CC3(O)OC(=O)C(C)=C3CC12 (configuration not stated),Potency,[1],inactive
same,Potency,[2],inactive
CC(/C=C/C1(O)C2(C)COC1(C)CC(=O)C2)O[C@@H]1O[C@H](CO)[C@@H](O)[C@H](O)[C@H]1O (some centres not stated),Potency,[1],inactive
same,Potency,[2],inactive
COC1=CC(=O)O[C@@H](/C=C/c2ccccc2)[C@@H]1O,Potency,[1],inactive
same,Potency,[2],inactive
COC(=O)[C@@]1(C)CC[C@]2(C(=O)O[C@@H]3O[C@H](CO)[C@@H](O)[C@H](O)[C@H]3O)CC[C@]3(C)C(=CCC4[C@@]5(C)CC[C@H](O[C@@H]6O[C@H](C(=O)O)[C@@H](O)[C@H](O)[C@H]6O)C(C)(C)C5CC[C@]43C)[C@@H]2C1 (some centres not stated),"activity change, negative = viability loss",[1],-18.6% [at 9.23 µM] (inactive)
same,"activity change, negative = cell killing",[2],-26.4% [at 9.23 µM] (inactive)
C=CC1C(O[C@@H]2O[C@H](CO)[C@@H](O)[C@H](O)[C@H]2O)OC=C(C(=O)OC)C1CC(=O)O (some centres not stated),Potency,[1],inactive
same,Potency,[2],inactive
CC(C)[C@@H](C)/C=C/[C@@H](C)[C@H]1CC[C@H]2C3=CC=C4C[C@@H](O)CC[C@]4(C)[C@H]3CC[C@]12C,Potency,[1],inactive
same,Potency,[2],inactive
COc1ccc2c(c1O)OC[C@H]1c3ccc(O)cc3O[C@@H]21,Potency,[1],inactive
same,Potency,[2],inactive
CC1(C)CCCC2(C)C3=C(C(=O)OC3O)C(O)CC12 (configuration not stated),Potency,[1],inactive
same,Potency,[2],inactive
CC(=O)O[C@H]1[C@H](C)[C@@H](O)[C@H]2[C@@H]1C=C(C(=O)O)[C@H]1C[C@@H]3[C@H]([C@H]21)[C@H]1C(=O)O[C@@H]2CC[C@@]3(C)O[C@]1(O)[C@@H]2C,Potency,[1],inactive
same,Potency,[2],inactive
CCOC(=O)c1ccnc(CNCC(=O)N(CC)CCN(C)C)c1,Potency,[1],inactive
same,Potency,[2],inactive
COc1cc(/C=C/C(=O)OC2[C@H](O)CC(O)(C(=O)O)C[C@H]2O)ccc1O (some centres not stated),Potency,[1],inactive
same,Potency,[2],inactive
C[C@]12CC[C@@H]3c4ccc(O[C@@H]5O[C@H](C(=O)O)[C@@H](O)[C@H](O)[C@H]5O)cc4CC[C@H]3[C@@H]1CCC2=O,Potency,[1],inactive
same,Potency,[2],inactive
O=C1NC(Cc2ccc(O)cc2)C(=O)N2CCCC12 (configuration not stated),Potency,[1],inactive
same,Potency,[2],inactive
CC1=CC(=O)C2C(C)(C)CC(O)CC2(C)C1CO (configuration not stated),Potency,[1],inactive
same,Potency,[2],inactive
CC1=C2C3OC(=O)C(C)C3(O)CCC2(C)CCC1=O (configuration not stated),Potency,[1],inactive
same,Potency,[2],inactive
COC1(CC(C)C)NC(=O)C(O)(Cc2ccccc2)NC1=O (configuration not stated),Potency,[1],inactive
same,Potency,[2],inactive
CC(/C=C/C1(O)C(C)(C)CC(O)CC1(C)O)OC1OC(CO)C(O)C(O)C1O (configuration not stated),Potency,[1],inactive
same,Potency,[2],inactive
CCOC(=O)[C@H](CCc1ccccc1)N[C@@H](C)C(=O)N1C2CCCCC2C[C@H]1C(=O)O (some centres not stated),Potency,[1],inactive
same,Potency,[2],inactive
NC(=O)[C@H]1CCCCc2c1[nH]c1ccc(Cl)cc21,Potency,[1],inactive
same,Potency,[2],inactive
CC1(O)CCC2C(C(=O)O)=COC(OC3OC(CO)C(O)C(O)C3OC(=O)/C=C/c3ccc(O)cc3)C21 (configuration not stated),Potency,[1],inactive
same,Potency,[2],inactive
CN(NC(=O)CC(=O)NN(C)C(=S)c1ccccc1)C(=S)c1ccccc1,Potency,[1],40.9 nM (active) and 8.3 nM (active)
same,Potency,[2],40.9 nM (active) and 9.3 nM (active)
COc1cc([C@H]2OC[C@@H]3[C@@H](c4ccc(O[C@@H]5O[C@H](CO)[C@@H](O)[C@H](O)[C@H]5O)c(OC)c4)OC[C@]23O)ccc1O,Potency,[1],inactive
same,Potency,[2],inactive
CCOc1ccc(-c2ccc(Cn3c(CC(C)(C)C(=O)O)c(SC(C)(C)C)c4cc(OCc5ccc(C)cn5)ccc43)cc2)cn1,Potency,[1],inactive
same,Potency,[2],inactive
C=C1CC2(C(=O)O)CC1CCC2C1(C)CCCC2(C)C(=O)OC(O)C21 (configuration not stated),Potency,[1],inactive
same,Potency,[2],inactive
C[C@@H]1C/C=C/C=C\C=C\C=C\[C@H](O[C@@H]2O[C@H](C)[C@@H](O)[C@H](N)[C@@H]2O)C[C@@H]2O[C@](O)(C[C@@H](O)C[C@H]3O[C@@H]3/C=C/C(=O)O1)C[C@H](O)[C@H]2C(=O)O,Potency,[1],inactive
same,Potency,[2],inactive
C[C@@H]1O[C@@H](O[C@H]2[C@H](O[C@H]3CC[C@@]4(C)C(CC[C@]5(C)C4CC=C4C6CC(C)(C)CC[C@]6(C(=O)O[C@@H]6O[C@H](CO[C@@H]7O[C@H](CO)[C@@H](O[C@@H]8O[C@@H](C)[C@H](O)[C@@H](O)[C@H]8O)[C@H](O)[C@H]7O)[C@@H](O)[C@H](O)[C@H]6O)CC[C@]45C)[C@]3(C)CO)OC[C@H](O)[C@@H]2O)[C@H](O)[C@H](O)[C@H]1O (some centres not stated),"activity change, negative = viability loss",[1],-5.7% [at 9.23 µM] (inactive)
same,"activity change, negative = cell killing",[2],-6.93% [at 9.23 µM] (inactive)
O=C(O[C@H]1[C@@H]2C=CO[C@@H](O[C@@H]3O[C@H](CO)[C@@H](O)[C@H](O)[C@H]3O)[C@@H]2[C@@]2(CO)O[C@@H]12)c1ccc(O)c(O)c1,Potency,[1],inactive
same,Potency,[2],inactive
Cn1c(=O)c2nc(/C=C/c3cccc(Cl)c3)n(C)c2n(C)c1=O,Potency,[1],inactive
same,Potency,[2],inactive
C[C@@H]1O[C@@H](O[C@H]2[C@H](OC(C#N)c3ccc(O)cc3)O[C@H](CO)[C@@H](O)[C@@H]2O)[C@H](O)[C@H](O)[C@H]1O (some centres not stated),Potency,[1],inactive
same,Potency,[2],inactive
CC1CCC2C(C)(C)C(O)CCC2(C)C12Cc1c(O)cc3c(c1O2)CN=C3N (configuration not stated),Potency,[1],inactive
same,Potency,[2],inactive
C/C=C(\C)C(=O)O[C@@H]1CC2[C@@H](CC=C3C[C@@H](O[C@H]4C[C@H](OC)[C@H](O[C@H]5C[C@H](OC)[C@H](O[C@H]6C[C@H](OC)[C@H](O[C@H]7C[C@@H](OC)[C@H](O[C@@H]8O[C@H](CO)[C@@H](O)[C@H](O)[C@H]8O)[C@@H](C)O7)[C@@H](C)O6)[C@@H](C)O5)[C@@H](C)O4)CC[C@@]32C)[C@@]2(O)CC[C@H](C(C)=O)[C@@]12C (some centres not stated),"activity change, negative = viability loss",[1],-12.3% [at 9.23 µM] (inactive)
same,"activity change, negative = cell killing",[2],-18.8% [at 9.23 µM] (inactive)
